T cruzi growth-1: blocks T. cruzi growth in NIH3T3 culture | T. cruzi beta-gal in NIH3T3, GalScreen luminescence, 90 h | inhibition, % at 8.34 µM | AID 624255 | 77,000 tested, 5.9% active;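 active = mean inhibition above about 93%, with at least 55% of replicates each passing it, limit read from the data, passing the limit was not always enough; inconclusive = only one of those two conditions holds; inactive = neither condition holds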
C diff growth: C. difficile growth inhibition; Clostridium difficile clinical isolate growth, OD600, 24 h; hits give low values; growth activity, negative = inhibition, % at 16 µg/mL (by protocol); 86,000 tested, 0.25% active; AID 1259249;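 active = mean growth activity at or below -80% and every replicate also at or below -80%; inconclusive = mean at or below -80% but some replicate above -80%; inactive = mean growth activity above -80%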;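 also: 0% = DMSO wells and -100% = levofloxacin 16 µg/mL wells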
Pf Dd2 inh: blocks growth of Plasmodium falciparum Dd2 parasites; P. falciparum Dd2 growth, SYBR Green, 72 h; hits give low values; activity change, % at 10 µM; 94,000 tested, 2.3% active; in the data active = activity change below about -80%; inconclusive = no clear call, values can overlap the other calls
T cruzi growth-2: Trypanosoma cruzi proliferation inhibition; shares compounds with T cruzi growth-1; T. cruzi beta-gal in NIH3T3, GalScreen luminescence, 90 h; inhibition, % at 8.35 µM; 5,600 tested, 72% active; AID 651739;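 active = mean replicate inhibition above about 95% and at least 55% of replicates individually reaching it, limit read from the data; inconclusive = only one of the two criteria is met; inactive = neither criterion is met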
T cruzi growth-3: blocks T. cruzi growth in NIH3T3 host cells; shares compounds with T cruzi growth-1; AID 651740; inhibition, % at 2.09 µM; T. cruzi beta-gal in NIH3T3, GalScreen luminescence, 90 h; 5,600 tested, 21% active;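 active = mean inhibition above about 95%, with at least 55% of replicates also reaching it, limit read from the data; inconclusive = meets just one of the two conditions; inactive = meets neither condition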;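 also: plate controls were neutral control median for no effect and positive control median for full effect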
3T3 cytotox: NIH/3T3 (mouse) viability loss; shares compounds with T cruzi growth-1; NIH/3T3 viability, CellTiter-Glo ATP luminescence, 90 h; cytotoxicity (signal decrease), % at 8.35 µM; 5,600 tested, 14% active;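 active = mean signal decrease across replicates above about 35% based on untreated-well scatter, with enough replicates individually passing, limit read from the data; inconclusive = no rule stated though some were filed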;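 also: 0% = median of neutral control wells and 100% = median of positive control wells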
3T3 cytotox 2: kills mouse NIH/3T3 fibroblasts | shares compounds with T cruzi growth-1 | NIH/3T3 viability, CellTiter-Glo ATP luminescence, 90 h | inhibition, % at 24.9 µM | 5,600 tested, 56% active;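 active = mean loss of cell viability signal at or above a set limit, and enough replicates individually reaching it; inconclusive = meets only the mean limit or only the replicate share; inactive = meets neither condition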;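 also: 0% = median of neutral control wells and 100% = median of positive control wells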
Starred values were filed as active, the others as inactive; ? = inconclusive; nt = no result given. In the library only some 6.8% were active in any assay of this set; here they are far more common.

SMILES | T cruzi growth-1 | C diff growth | Pf Dd2 inh | T cruzi growth-2 | T cruzi growth-3 | 3T3 cytotox | 3T3 cytotox 2
O=C(Nc1ccc2c(c1)[C@H]1C[C@@H](CC(=O)N3CCCCC3)O[C@H](CO)[C@H]1O2)C1CCOCC1 | -89 | nt | 8 | nt | nt | nt | nt
N#Cc1cccc(-c2ccc3c(c2)[C@H]2[C@H](CCN2C(=O)c2ccncc2)[C@H](CO)N3)c1 | 118* | -10 | -80* | 81 | 3 | 15 | 18
CCCC(=O)Nc1ccc2c(c1)C(=O)N(C)[C@@H]1CC[C@@H](CC(=O)NCCOC)O[C@H]1CO2 | 14 | 14 | 1 | nt | nt | nt | nt
C[C@@H]1CN([C@H](C)CO)C(=O)Cc2cc(NC(=O)NC3CCCCC3)ccc2O[C@H]1CN(C)S(=O)(=O)c1cn(C)cn1 | 4 | 1 | -3 | nt | nt | nt | nt
COc1ccc(S(=O)(=O)N2CCCCN3[C@H](CO)[C@@H](c4ccc(-c5cccnc5)cc4)[C@@H]3C2)cc1 | 109* | -17 | -16 | ? | 41 | 17 | 37*
Cc1ccc(S(=O)(=O)N(C)C[C@H]2Oc3cc(-c4cccc(F)c4)ccc3S(=O)(=O)N([C@H](C)CO)C[C@H]2C)cc1 | 121* | 8 | -7 | 102* | 94 | 24 | 43*
C[C@@H](O)C#Cc1ccc2c(c1)O[C@H](CN(C)Cc1ccncc1)[C@@H](C)CN([C@@H](C)CO)S2(=O)=O | 77 | 0 | -32 | nt | nt | nt | nt
C[C@H]1CCCCO[C@H](CN(C)Cc2ccncc2)[C@@H](C)CN([C@@H](C)CO)C(=O)c2cc(NC(=O)CCCN(C)C)ccc2O1 | 99* | nt | 28 | -1 | 20 | 8 | 4
COc1ccc(C#Cc2ccc3c(c2)[C@]2(C(=O)N3)[C@H](c3ccccc3OCCO)N3[C@H](c4ccccc4)[C@H](c4ccccc4)OC(=O)[C@H]3[C@@H]2C(=O)NC[C@H](O)c2ccccc2)cc1 | nt | -1 | nt | nt | nt | nt | nt
C[C@H]1CCCCO[C@H](CN(C)Cc2ccc3c(c2)OCO3)[C@@H](C)CN([C@@H](C)CO)C(=O)c2cc(NC(=O)Nc3ccc4c(c3)OCO4)ccc2O1 | 100* | nt | -65 | 99* | 110* | 32 | 106*
CO[C@@H]1CN(C)C(=O)c2cc(NC(=O)c3nc4ccccc4s3)ccc2OC[C@@H](C)N(Cc2cccnc2)C[C@H]1C | nt | nt | -75 | nt | nt | nt | nt
COc1ccc2c3c(n(C)c2c1)[C@@H](CO)N(C(=O)Nc1ccc(F)cc1)CC31CN(S(=O)(=O)c2cccc(C)c2)C1 | nt | -16 | -27 | nt | nt | nt | nt
Cc1ccc(S(=O)(=O)N(C)C[C@H]2Oc3ccc(NC(=O)CCC(F)(F)F)cc3CC(=O)N([C@@H](C)CO)C[C@H]2C)cc1 | 5 | 0 | -1 | nt | nt | nt | nt
Cc1ccc(S(=O)(=O)Nc2ccc3c(c2)C(=O)N([C@@H](C)CO)C[C@H](C)[C@@H](CN(C)Cc2ccccc2)OCCCC[C@@H](C)O3)cc1 | 73 | 6 | -71 | nt | nt | nt | nt
COc1ccc2c3c([nH]c2c1)[C@@H](CO)N(C(=O)C1CCCCC1)CC31CN(Cc2nccs2)C1 | nt | 0 | -47 | nt | nt | nt | nt
O=C(Nc1ccc(F)cc1)N1CCCCN2[C@@H](CO)[C@@H](c3ccc(-c4ccccc4F)cc3)[C@@H]2C1 | 103* | 29 | -32 | 94 | 106* | 106* | 104*
O=C(C[C@H]1CC[C@@H]2[C@H](COC[C@H](O)CN2S(=O)(=O)c2ccccc2)O1)N1CCc2ccccc2C1 | 29 | nt | -9 | nt | nt | nt | nt
CC(=O)NC[C@@H]1[C@H](c2ccc(C3=CCCCC3)cc2)[C@H](CO)N1C(=O)NC(C)C | 23 | -4 | 2 | nt | nt | nt | nt
Cc1ccc(S(=O)(=O)N(C)C[C@@H]2Oc3c(NC(=O)C4CCOCC4)cccc3C(=O)N([C@@H](C)CO)C[C@@H]2C)cc1 | -91 | 0 | -14 | nt | nt | nt | nt
O=C(Nc1ccc(F)cc1)N[C@H]1CC[C@H](CCNS(=O)(=O)c2cccc(Cl)c2)O[C@H]1CO | -13 | -8 | 25 | nt | nt | nt | nt
C[C@H]1CN([C@@H](C)CO)C(=O)Cc2cc(NC(=O)c3ccncc3)ccc2O[C@H]1CN(C)Cc1ccc(Oc2ccccc2)cc1 | 97* | -16 | 13 | 98* | 48 | 33 | 104*

Assay outcomes from PubChem BioAssay.
